Screening results as filed in PubChem BioAssay.
NPSR antagonist = blocks cAMP signaling of the human neuropeptide S receptor; CHO-NPSR cells, cAMP TR-FRET, antagonist mode; Potency, µM (top dose mostly 38.3 µM), for inactives: top-dose activity change, negative = inhibition, most hits filed as inhibitors; Q6W5P4; 220,000 compounds, 1% hits; also: % is scaled to controls: 0 for no effect and ±100 for the full control effect; nearly all actives have a fitted effect of over 50% in size
Target sequence (Q6W5P4 whole entry, looked up): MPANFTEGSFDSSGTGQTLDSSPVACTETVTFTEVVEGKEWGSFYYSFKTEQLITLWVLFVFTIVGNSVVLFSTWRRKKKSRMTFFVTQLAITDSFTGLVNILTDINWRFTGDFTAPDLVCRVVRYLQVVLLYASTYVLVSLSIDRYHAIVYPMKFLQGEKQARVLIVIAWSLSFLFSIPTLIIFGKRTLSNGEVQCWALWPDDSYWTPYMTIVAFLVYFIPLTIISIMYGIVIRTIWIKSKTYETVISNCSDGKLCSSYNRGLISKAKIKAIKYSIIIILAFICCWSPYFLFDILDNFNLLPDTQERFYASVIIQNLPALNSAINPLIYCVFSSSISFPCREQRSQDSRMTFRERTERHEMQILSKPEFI
Sfp inh = Sfp phosphopantetheinyl transferase inhibition. 310,000 compounds, 3.5% hits. Biochemical Sfp PPTase activity, qHTS. Potency, µM, for the others: largest response in the series, negative = inhibition, actives largely listed as inhibitors. AID 1490. Q9F4F7;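 also: the enzyme is Sfp with the accession as filed and its product quenches rhodamine fluorescence; 0% = enzyme reaction without inhibitor and -100% = no enzyme wells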
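Fluorescence-quenching assay with 15 nM Sfp, 5 uM rhodamine-CoA and 12.5 uM BHQ-2-labelled ybbR peptide in pH 7.6 Hepes/MgCl2 buffer. Enzyme was pre-incubated with compound for 15 min at room temperature. Rate was taken from the 30-min fluorescence change (525/598 nm).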
KDM4E inh = inhibitors of human JMJD2E histone demethylase. AID 2147. 230,000 compounds, 1.6% hits. Potency, µM (doses to about 57.1 µM), for inactives: at the top dose activity change, negative = inhibition, hits mostly inhibitors. JMJD2E catalytic domain, FDH-coupled NADH fluorescence (FDH is formaldehyde dehydrogenase);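 also: 0% = wells with enzyme and -100% = buffer wells without enzyme; nearly all actives have a fitted effect of over 50% in size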
KAT2A inh = inhibitors of human GCN5L2 histone acetyltransferase. Q92830. GCN5L2 HAT assay, ThioGlo1 CoA-SH fluorescence. Potency, µM (titrated, usually from 58.9 µM), without a hit: top-dose activity change, negative = inhibition, actives largely listed as inhibitors. 390,000 compounds, 0.21% hits. AID 504327; also: % is scaled to controls: 0 for no effect and ±100 for the full control effect
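Preincubate 20nM GCN5L2 with compound 15 min, RT → add 50uM ThioGlo1 + 75uM H3(1-25) + 70uM acetyl-CoA → read fluorescence 0 and 20 min. Primary qHTS; fluorescent artifacts likely.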
Epigenetic derep = regulators of epigenetic silencing causing reporter derepression in mouse cells | murine LDR cells, GFP reporter derepression, 30 h | Potency, µM (highest dose often 53.9 µM), inactives show top-dose GFP activation, actives largely listed as activators | 280,000 compounds, 0.2% hits | AID 1865; also: % of control where 0% means no effect; nearly all actives have a fitted effect of over 60% in size
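GFP-positive cell count by laser-scanning cytometry (objects 20–120 um) after 30 h, 37 C compound exposure of murine LDR cells; reporter is CMV-GFP integrated at a silenced locus, inducible by HDAC or DNMT inhibitors.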
IMPase Li cell = membrane-permeable IMPase blocker, potentiated with lithium; 210,000 compounds, 0.35% hits; CHO-M1 cells, IP1 TR-FRET (IP-One), carbachol + lithium; Potency, µM (titrated, usually from 59.4 µM), without a hit: at the highest dose activity, negative = IMPase inhibition, hits mostly inhibitors;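 also: IP1 builds up when IMPase is blocked and the TR-FRET signal falls; plate controls were basal vehicle for no effect and high inhibitor control for full effect; nearly all actives have a fitted effect of over 50% in size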
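CHO cells stably expressing M1 receptor (2000/well, cultured 16–30 h) treated 30 min at 37C with compound plus low lithium. Cytosolic IP1 by TR-FRET (665/620 ratio and 620 channel) after 10 min lysis; AC50 by Hill fit.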
An asterisk follows results filed as active; ? = inconclusive; · = no result shown; [ ] = another dose, or the depositor's remark. Sampled rows, rich in hits. Any-hit rate of the full collection: about 3.6%. Unless noted, calls follow the shape of the dose curve; as a rule, active = well fitted curve in the direction sought with a large enough effect; inconclusive = small, poorly fitted or top-dose-only effect, or another doubt; inactive = no such curve, though single readings can be large; an effect the other way counts as inactive or inconclusive. Potency is read from the fitted curve at half-maximal effect.

SMILES	NPSR antagonist	Sfp inh	KDM4E inh	KAT2A inh	Epigenetic derep	IMPase Li cell
c1coc(-c2cc(C3CCNCC3)[nH]n2)c1	7%	6%	-5%	-6%	-2%	9%
CCN(CC)S(=O)(=O)c1ccc(N2CCCCC2)c(NC(=O)/C(C#N)=C/c2ccc(OC)cc2)c1	-14%	17%	-9%	-9%	2%	2%
CC1=C(C)C(=O)C(C(CCCCCC(=O)O)c2ccccc2)=C(C)C1=O (centres undefined)	·	2%	·	-12%	·	·
O=S(=O)([O-])CCC[n+]1c(/C=C\Nc2ccccc2)oc2ccc(-c3ccccc3)cc21	7%	-3%	-5%	5%	?	-1%
COc1cccc(OCc2cc(C3Nc4ccccc4C(=O)N3Cc3ccco3)ccc2OC)c1 (centres undefined)	?	14µM*	?	-17%	1%	26%
COCCCn1c(=S)[nH]c2c(sc3ccccc32)c1=O	-42%	79µM*	?	?	-1%	10µM*
Cc1cc(C)n(-c2nc(NC(C)(C)C)nc(NC(C)(C)C)n2)n1	-4%[46.1 µM]	9%	9%	2%	0%	1%[38.3 µM]
Brc1ccc([C@H]2CN3CCSC3=N2)cc1	6%[46.1 µM]	·	11µM*	-1%	3%	6%
Cc1sc(NC(=O)c2ccco2)c(C(=O)c2ccc(Cl)cc2)c1C	-22%	40µM*	3%	-5%	-2%	13%
O=C(Cc1ccc(F)cc1)N/N=C/c1ccc(-c2ccc(Cl)c(C(=O)O)c2)o1	-7%	28µM*	?	-4%	-2%	0%
CCc1ccc(S(=O)(=O)NC(=S)Nc2ccccc2)cc1	-4%	16µM*	1%	-3%	-1%	·
COc1ccc(-c2cc(C(=O)Nc3cc(C)n(Cc4ccc(Cl)cc4)n3)no2)cc1OC	-4%[46.1 µM]	71µM*	?	-5%	5%	-3%[38.3 µM]
CCNc1ncc2ncc(=O)n(CCOC)c2n1	·	6%	·	-19%	·	-8%
COc1ncnc2c1sc1nc(-c3ccccc3)c3c(c12)CCCC3	3%	?	4%	?	0%	2%
CC(C)CN(c1ccccc1)S(=O)(=O)c1nnc(NC(=O)C2CCCCC2)s1	·	·	·	-2%	28µM*	·
COc1cccc(CNC(=O)C(NS(=O)(=O)c2ccc3c(c2)oc(=O)n3C)C(C)C)c1 (centres undefined)	·	·	·	-3%	2%	·
O=C(CCc1ccc(Oc2cc([N+](=O)[O-])cc([N+](=O)[O-])c2)cc1)N1CCCCC1	?	14µM*	8%	2%	-1%	-8%
COc1cc(OC)cc(C(=O)Nc2cccc(-c3cn4ccsc4n3)c2)c1	·	·	·	-4%	1%	·
CCOc1ccc(NC(=O)[C@H]2O[C@@H]3OC(C)(C)O[C@@H]3[C@H]3OC(C)(C)O[C@H]32)cc1	·	·	·	-9%	7%	·
Cc1cccc(C2NC(=O)c3c(sc4c3CCN(C)C4)N2)c1O (centres undefined)	·	·	·	17%	-2%	·
COc1ccc(-c2nc(-c3ccc4c(c3)OCO4)[nH]c2-c2ccc(OC)cc2)cc1	?	15%	1%	-13%	-1%	-2%
COc1ccc(CC(=O)OCc2cc3cccc(C)c3[nH]c2=O)cc1	-9%[46.1 µM]	14%	?	-1%	1%	?
CCCCN1Cc2c(nc3cc(-c4ccco4)[nH]n3c2=O)C1=O	38%	10µM*	?	?	0%	·
COC(=O)[C@@]1(Cc2ccc(OC)cc2)[C@H]2c3cc(C(=O)N(C)C)n(Cc4ccc(C)o4)c3C[C@H]2CN1C(=O)c1ccccc1	·	25µM*	?	·	?	-1%
O=C1C=C(Nc2ccccc2)c2ccccc2C1=O	10µM*	2%	-25%	-5%	-2%	24%
SMILES	NPSR antagonist	Sfp inh	KDM4E inh	KAT2A inh	Epigenetic derep	IMPase Li cell
Oc1ccccc1-c1nc(NC2CCCC2)c2ccccc2n1	·	4%	·	-2%	·	·
CN(C)S(=O)(=O)c1ccc(C(=O)Nc2nc(-c3cc4ccccc4o3)cs2)cc1	-7%	1%	?	-1%	3%	12%
FC(F)(F)c1cccc(NC(=S)N(CCCN2CCCC2)Cc2cccn2Cc2ccc(Cl)cc2)c1	10µM*	56µM*	1%	-1%	0%	13%
C/C(CCN1CCCc2nc(C)c(C)cc21)=N\O[C@@H](C)c1cn([C@H](CO)Cc2ccccc2)nn1	·	20%	·	·	0%[10.1 µM]	·
CC(=O)NC1=NC(=O)/C(=C/c2cc(C)n(-c3ccc(NC(C)=O)cc3)c2C)S1	-33%	45µM*	?	-8%	0%	12%
Cc1ccnc(Nc2nc(-c3ccc(O)c(O)c3)cs2)c1	·	50µM*	·	-1%	·	·
Cn1c(C(=O)N2CCOCC2)cc2c(=O)n3ccccc3nc21	·	10%	·	-4%	·	·
CCc1cccc(NC(=O)CSC2=NS(=O)(=O)c3ccccc32)c1	-22%[46.1 µM]	14µM*	4%	-2%	0%	-6%[38.3 µM]
Cc1cccc(Cn2cccc2CNS(=O)(=O)c2ccccc2F)c1	·	·	·	-3%	-1%	·
COc1ccc(S(=O)(=O)Nc2cc3c(cc2NCc2ccccc2)n(C)c(=O)n3C)cc1OC	·	·	·	-8%	-2%	·
CC[C@H]1C(c2cccc(C)c2)=NN(c2ccccc2)[C@@H]1CO	·	1%	·	?	-1%	-16%
CC1(C)Cc2ccccc2C(NNC(=O)c2ccccc2)=N1	20%	9%	2%	-1%	0%	-6%
COC(=O)[C@H](COC(C)(C)C)NC(=O)O[C@H]1C(=O)c2ccc(OC)cc2O[C@@H]1c1ccc2c(c1)OCO2	·	-7%	1%	·	1%	21%
CCOC(=O)[C@]1(C(NC(=O)OC)c2ccccc2)CCCC1=O (some centres undefined)	·	-7%	·	·	0%[10.1 µM]	·
CSc1nnc(N2C(=O)C(O)=C(C(=O)c3ccco3)C2c2ccc(F)cc2)s1 (centres undefined)	·	35µM*	·	-20%	·	·
CC(C)(C)OC(=O)NCCCC[C@H](NC(=O)c1[nH]cnc1C(=O)Nc1ccc(Cl)cc1)C(=O)OC(C)(C)C	?	13%	22µM*	?	-1%	·
